Among the data in article PMC7862700, “An all-to-all approach to the identification of sequence-specific readers for epigenetic DNA modifications on cytosine” are binding signal values, retold here.

Common to all, as to test: DAPPL (digital affinity profiling via proximity ligation, sequencing); 10 mM Tris-HCl pH 7.5, 50 mM NaCl, 1 mM DTT, 4% glycerol, room temperature, 30 min; GST-TFs on glutathione beads, 16-mer random dsDNA library, 0.1% formaldehyde crosslink after washing; high values mean tight binding
Holding throughout (conditions): protein: recombinant; tags: N-terminal GST; dsDNA, one strand shown

For one assay, the target named is T1, FLI1 (Homo sapiens, UniProt Q01543 1-452).
T1 sequence: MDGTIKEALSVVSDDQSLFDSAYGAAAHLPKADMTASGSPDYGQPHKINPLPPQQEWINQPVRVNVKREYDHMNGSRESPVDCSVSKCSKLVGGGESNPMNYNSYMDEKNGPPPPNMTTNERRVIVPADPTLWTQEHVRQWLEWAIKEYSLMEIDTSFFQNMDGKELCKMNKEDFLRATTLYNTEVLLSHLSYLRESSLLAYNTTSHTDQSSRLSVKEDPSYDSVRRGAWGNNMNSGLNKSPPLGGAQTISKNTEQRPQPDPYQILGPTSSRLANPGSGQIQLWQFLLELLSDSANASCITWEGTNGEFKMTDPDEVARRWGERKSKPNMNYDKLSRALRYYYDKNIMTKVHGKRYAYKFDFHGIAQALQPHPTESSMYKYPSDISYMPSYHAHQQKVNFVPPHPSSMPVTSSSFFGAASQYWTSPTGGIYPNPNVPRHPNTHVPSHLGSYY
An outline of the steps:
(§1)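 Binding signal is defined as a hexamer's read frequency for one factor over its frequency for the tag-only sample. To obtain reads, GST-fused human transcription factors were expressed in yeast, captured on glutathione beads, barcoded with DNA and pooled with that sample. Pools met 200 nmole of a 16-mer random double-stranded DNA library in Tris/NaCl/DTT/glycerol buffer for 30 min at room temperature before washing, 0.1% formaldehyde crosslinking, proximity ligation (BsaI/T4 ligase, 1 h, 37 °C), PCR and Illumina NextSeq500 sequencing.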

In another assay the target is T2, ELK1 (Homo sapiens, UniProt P19419 1-428).
T2 sequence: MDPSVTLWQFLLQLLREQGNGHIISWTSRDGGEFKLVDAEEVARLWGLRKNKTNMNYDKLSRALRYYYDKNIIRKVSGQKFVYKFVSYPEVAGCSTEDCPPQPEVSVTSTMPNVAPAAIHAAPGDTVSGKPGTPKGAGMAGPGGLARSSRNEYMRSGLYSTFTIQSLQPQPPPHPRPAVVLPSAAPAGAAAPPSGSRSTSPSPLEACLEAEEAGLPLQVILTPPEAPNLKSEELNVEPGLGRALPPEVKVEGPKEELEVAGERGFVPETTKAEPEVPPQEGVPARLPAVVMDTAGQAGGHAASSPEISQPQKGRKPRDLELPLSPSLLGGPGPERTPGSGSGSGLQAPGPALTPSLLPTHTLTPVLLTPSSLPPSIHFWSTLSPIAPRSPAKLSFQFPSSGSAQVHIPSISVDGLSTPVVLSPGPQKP
The procedure, abridged: as §1

In another assay the target is T3, GABPA (Homo sapiens, UniProt Q06546 1-454).
T3 sequence: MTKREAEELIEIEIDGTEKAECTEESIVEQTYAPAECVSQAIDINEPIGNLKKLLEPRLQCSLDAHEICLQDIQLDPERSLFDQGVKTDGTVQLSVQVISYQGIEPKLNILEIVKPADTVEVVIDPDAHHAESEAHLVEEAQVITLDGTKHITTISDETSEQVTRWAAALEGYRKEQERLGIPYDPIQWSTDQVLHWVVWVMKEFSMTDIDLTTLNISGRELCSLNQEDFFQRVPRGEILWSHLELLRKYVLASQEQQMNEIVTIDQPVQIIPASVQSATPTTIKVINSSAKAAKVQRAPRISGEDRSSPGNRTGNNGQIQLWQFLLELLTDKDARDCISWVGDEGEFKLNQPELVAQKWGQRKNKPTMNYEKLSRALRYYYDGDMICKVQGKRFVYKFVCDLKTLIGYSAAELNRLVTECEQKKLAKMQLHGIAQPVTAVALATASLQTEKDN
An outline of the steps:
as §1

The target in another assay is T4, ERG (Homo sapiens, UniProt P11308 1-479).
T4 sequence: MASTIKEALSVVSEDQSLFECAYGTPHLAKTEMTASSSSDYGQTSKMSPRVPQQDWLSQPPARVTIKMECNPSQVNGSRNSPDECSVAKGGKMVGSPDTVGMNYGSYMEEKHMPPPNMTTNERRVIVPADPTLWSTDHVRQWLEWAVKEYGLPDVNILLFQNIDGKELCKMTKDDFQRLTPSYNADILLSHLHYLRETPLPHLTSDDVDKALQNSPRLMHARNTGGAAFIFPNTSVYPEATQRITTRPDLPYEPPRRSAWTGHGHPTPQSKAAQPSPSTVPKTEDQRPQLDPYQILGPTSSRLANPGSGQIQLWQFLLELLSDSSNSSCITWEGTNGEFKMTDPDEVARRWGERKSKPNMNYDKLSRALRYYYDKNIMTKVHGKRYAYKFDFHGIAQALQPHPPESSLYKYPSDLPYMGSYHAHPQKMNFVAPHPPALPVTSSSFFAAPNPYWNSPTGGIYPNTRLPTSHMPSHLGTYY
An outline of the steps: as §1

For the next assay, the target named is ELF1 (Homo sapiens, UniProt P32519 1-619). An outline of the steps:
as §1

For a further assay, the target named is T5, EHF (Homo sapiens, UniProt Q9NZC4 1-300).
T5 sequence: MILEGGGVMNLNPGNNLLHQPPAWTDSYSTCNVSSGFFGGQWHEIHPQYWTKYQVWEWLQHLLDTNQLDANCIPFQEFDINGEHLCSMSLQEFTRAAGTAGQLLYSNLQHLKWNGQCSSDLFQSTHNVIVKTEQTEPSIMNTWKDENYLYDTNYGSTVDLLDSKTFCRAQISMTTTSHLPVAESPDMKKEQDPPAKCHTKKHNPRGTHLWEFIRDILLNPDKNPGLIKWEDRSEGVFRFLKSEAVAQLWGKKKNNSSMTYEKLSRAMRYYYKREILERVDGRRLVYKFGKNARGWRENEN
An outline of the steps:
as §1

In the next assay the target is SPI1 (Homo sapiens, UniProt P17947 1-270). The procedure, abridged: as §1
For another assay, the target named is SPIB (Homo sapiens, UniProt Q01892 1-262). The procedure, abridged: as §1
Chain of SPIB (Q01892 whole entry): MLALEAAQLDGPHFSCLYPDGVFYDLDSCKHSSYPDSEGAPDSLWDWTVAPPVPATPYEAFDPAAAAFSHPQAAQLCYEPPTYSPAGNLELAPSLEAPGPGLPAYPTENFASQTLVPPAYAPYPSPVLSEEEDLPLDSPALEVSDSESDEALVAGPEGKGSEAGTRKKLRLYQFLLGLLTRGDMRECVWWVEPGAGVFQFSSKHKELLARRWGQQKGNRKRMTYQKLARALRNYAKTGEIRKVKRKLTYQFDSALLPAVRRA
The target in a further assay is T6, ELK3 (Homo sapiens, UniProt P41970 1-407).
T6 sequence: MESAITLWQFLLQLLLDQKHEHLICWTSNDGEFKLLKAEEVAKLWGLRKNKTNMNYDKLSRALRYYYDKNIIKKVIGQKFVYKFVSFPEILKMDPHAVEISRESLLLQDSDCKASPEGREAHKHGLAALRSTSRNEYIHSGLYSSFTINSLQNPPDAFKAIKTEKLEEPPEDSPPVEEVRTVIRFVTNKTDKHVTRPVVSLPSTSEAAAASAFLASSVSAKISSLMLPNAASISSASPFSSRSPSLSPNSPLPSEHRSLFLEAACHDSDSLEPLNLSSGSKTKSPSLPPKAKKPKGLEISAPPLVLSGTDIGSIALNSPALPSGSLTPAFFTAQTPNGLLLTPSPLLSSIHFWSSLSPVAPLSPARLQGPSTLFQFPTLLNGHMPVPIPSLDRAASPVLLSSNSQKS
An outline of the steps:
as §1

For another assay, the target named is T7, FEV (Homo sapiens, UniProt Q99581 1-238).
T7 sequence: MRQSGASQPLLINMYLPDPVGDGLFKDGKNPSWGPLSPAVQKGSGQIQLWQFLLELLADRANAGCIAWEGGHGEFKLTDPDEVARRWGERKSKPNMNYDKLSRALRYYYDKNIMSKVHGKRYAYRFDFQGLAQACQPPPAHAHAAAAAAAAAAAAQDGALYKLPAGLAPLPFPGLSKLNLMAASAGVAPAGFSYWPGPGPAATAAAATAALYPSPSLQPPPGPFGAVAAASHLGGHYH
The procedure, abridged:
as §1

Another assay deals with ETV5 (Homo sapiens, UniProt P41161 1-510). An outline of the steps: as §1
Chain of ETV5 (P41161 whole entry): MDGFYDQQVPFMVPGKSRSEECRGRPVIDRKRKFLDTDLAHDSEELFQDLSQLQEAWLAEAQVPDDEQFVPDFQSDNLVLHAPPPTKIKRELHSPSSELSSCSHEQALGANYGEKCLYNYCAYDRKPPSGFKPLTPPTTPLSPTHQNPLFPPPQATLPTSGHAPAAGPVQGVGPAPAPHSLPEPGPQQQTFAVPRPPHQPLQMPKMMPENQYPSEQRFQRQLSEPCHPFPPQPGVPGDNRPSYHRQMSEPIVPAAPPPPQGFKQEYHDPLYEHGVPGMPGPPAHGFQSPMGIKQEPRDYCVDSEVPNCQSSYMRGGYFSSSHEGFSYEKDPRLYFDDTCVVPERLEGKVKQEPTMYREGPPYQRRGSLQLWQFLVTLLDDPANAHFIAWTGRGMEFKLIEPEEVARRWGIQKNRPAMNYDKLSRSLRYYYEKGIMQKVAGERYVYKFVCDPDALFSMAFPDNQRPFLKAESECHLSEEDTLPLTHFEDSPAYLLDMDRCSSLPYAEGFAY
Another assay deals with T8, SPIC (Homo sapiens, UniProt Q8N5J4 1-248).
T8 sequence: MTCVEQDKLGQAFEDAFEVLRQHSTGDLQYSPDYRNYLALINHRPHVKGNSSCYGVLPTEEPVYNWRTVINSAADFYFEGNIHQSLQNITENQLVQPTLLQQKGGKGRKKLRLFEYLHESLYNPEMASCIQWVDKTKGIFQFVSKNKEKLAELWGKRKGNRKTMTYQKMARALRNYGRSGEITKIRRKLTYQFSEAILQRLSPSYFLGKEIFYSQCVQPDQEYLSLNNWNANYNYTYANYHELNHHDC
An outline of the steps:
as §1

The target in the next assay is ELF4 (Homo sapiens, UniProt Q99607 1-663). An outline of the steps:
as §1

Another assay addresses T9, ELK4 (Homo sapiens, UniProt P28324-2 1-405).
T9 sequence: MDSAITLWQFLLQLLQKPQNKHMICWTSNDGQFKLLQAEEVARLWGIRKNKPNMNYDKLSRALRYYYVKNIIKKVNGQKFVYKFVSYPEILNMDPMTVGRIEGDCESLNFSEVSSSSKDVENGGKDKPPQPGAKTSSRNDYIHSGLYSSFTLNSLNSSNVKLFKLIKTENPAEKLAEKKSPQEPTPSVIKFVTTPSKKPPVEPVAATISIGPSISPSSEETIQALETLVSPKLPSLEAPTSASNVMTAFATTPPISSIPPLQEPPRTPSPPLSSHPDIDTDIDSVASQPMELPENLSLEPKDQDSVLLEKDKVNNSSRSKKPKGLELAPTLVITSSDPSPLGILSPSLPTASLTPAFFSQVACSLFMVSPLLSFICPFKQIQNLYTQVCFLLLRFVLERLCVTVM
The procedure, abridged:
as §1

In the next assay the target is T10, ETV2 (Homo sapiens, UniProt O00321 1-342).
T10 sequence: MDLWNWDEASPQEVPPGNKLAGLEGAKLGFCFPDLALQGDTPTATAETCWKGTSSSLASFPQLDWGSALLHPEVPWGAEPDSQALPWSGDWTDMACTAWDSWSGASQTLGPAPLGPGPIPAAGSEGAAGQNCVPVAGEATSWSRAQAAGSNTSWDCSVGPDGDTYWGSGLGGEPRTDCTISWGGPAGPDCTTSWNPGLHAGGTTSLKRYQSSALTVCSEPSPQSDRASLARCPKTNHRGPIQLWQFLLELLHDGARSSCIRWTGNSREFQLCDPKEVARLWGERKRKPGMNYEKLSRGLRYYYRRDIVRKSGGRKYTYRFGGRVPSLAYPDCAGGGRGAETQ
The procedure, abridged: as §1

Another assay addresses T11, ELF3 (Homo sapiens, UniProt P78545 1-371).
T11 sequence: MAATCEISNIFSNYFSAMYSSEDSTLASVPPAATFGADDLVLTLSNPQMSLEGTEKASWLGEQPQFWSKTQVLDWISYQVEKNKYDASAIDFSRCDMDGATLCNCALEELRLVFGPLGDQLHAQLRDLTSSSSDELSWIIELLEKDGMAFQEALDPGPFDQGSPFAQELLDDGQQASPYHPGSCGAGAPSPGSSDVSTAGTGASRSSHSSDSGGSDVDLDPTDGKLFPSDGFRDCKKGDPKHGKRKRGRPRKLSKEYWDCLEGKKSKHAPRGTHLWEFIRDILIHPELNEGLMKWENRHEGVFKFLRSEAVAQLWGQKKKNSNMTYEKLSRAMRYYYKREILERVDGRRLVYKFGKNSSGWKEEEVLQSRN
The procedure, abridged:
as §1

For a further assay, the target named is ETV1 (Homo sapiens, UniProt P50549 1-477). An outline of the steps: as §1
Chain of ETV1 (P50549 whole entry): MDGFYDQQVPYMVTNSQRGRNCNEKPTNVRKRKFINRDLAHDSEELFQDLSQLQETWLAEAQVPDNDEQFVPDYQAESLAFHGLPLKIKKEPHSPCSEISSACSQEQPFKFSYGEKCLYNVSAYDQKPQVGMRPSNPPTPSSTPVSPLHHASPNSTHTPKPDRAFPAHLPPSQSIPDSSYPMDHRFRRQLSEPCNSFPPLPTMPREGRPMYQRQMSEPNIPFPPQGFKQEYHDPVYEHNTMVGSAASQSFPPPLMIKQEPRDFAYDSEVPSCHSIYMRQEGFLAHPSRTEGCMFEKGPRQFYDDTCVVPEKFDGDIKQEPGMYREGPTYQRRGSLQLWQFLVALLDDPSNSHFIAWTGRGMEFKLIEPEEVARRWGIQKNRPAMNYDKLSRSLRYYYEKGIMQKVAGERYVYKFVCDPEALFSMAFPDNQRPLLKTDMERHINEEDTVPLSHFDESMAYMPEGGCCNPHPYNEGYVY

Chain of ELF4 (Q99607 whole entry): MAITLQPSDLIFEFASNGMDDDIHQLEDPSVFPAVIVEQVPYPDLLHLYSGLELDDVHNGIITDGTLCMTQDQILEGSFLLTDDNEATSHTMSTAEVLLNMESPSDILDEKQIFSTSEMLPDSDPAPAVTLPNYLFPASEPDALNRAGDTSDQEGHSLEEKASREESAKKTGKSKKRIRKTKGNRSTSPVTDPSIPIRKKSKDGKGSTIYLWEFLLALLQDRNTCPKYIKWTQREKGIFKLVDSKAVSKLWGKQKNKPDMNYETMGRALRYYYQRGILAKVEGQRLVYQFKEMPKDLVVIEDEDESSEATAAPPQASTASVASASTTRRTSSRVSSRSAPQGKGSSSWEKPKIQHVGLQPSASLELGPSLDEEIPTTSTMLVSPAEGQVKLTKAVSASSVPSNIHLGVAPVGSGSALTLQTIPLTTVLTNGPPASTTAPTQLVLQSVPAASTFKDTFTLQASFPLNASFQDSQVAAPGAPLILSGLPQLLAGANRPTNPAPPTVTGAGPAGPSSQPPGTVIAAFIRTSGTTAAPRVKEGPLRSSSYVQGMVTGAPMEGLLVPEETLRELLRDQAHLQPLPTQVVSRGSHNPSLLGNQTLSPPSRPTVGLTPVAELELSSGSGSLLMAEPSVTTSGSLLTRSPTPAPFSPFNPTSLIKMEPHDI
Chain of ELF1 (P32519 whole entry): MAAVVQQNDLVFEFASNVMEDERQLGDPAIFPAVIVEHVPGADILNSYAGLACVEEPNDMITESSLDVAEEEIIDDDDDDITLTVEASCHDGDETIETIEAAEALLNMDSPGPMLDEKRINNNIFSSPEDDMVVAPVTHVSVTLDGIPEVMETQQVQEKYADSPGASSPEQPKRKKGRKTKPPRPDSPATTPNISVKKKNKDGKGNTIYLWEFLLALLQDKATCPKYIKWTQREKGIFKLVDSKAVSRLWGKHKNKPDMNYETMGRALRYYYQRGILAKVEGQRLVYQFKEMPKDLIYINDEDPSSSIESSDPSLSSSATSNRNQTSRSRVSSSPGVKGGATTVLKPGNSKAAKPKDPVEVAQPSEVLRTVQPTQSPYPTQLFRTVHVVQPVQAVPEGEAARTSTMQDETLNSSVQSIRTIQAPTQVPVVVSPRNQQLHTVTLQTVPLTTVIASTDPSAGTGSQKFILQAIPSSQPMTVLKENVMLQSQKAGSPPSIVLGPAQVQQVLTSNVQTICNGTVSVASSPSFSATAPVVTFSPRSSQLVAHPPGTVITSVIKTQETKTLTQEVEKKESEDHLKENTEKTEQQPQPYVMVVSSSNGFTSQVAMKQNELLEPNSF

Take CACGCC: the binding signal is 1.12 fold enrichment (6-mer frequency, TF over GST control) with FLI1; 1.25 fold enrichment (6-mer frequency, TF over GST control) with ELK1; 1.27 fold enrichment (6-mer frequency, TF over GST control) in the assay with GABPA; 1.29 fold enrichment (6-mer frequency, TF over GST control) with ERG; 1.26 fold enrichment (6-mer frequency, TF over GST control) with ELF1; 1.18 fold enrichment (6-mer frequency, TF over GST control) with EHF. Further, the binding signal in the assay with SPI1 is 1.2 fold enrichment (6-mer frequency, TF over GST control); in the assay with SPIB it was 1.15 fold enrichment (6-mer frequency, TF over GST control); with ELK3 it was 1.22 fold enrichment (6-mer frequency, TF over GST control); in the assay with FEV, 1.19 fold enrichment (6-mer frequency, TF over GST control); with ETV5, 1.17 fold enrichment (6-mer frequency, TF over GST control); with SPIC, 1.01 fold enrichment (6-mer frequency, TF over GST control). The binding signal with ELF4 was 1.25 fold enrichment (6-mer frequency, TF over GST control); with ELK4, 1.24 fold enrichment (6-mer frequency, TF over GST control); with ETV2, 1.22 fold enrichment (6-mer frequency, TF over GST control); with ELF3 it was 1.27 fold enrichment (6-mer frequency, TF over GST control); with ETV1, 1.19 fold enrichment (6-mer frequency, TF over GST control).
